Results on 40 compounds are retold here after PubChem BioAssay (EPA / NIEHS).

Several values for one entry are separate records, joined by “and”; a condition that tells them apart may be missing. Equal entries are not always repeated. Activity calls are given as the source filed them. How the source made its calls: active means hit-call score of the fitted dose curve at least 0.9, where 1 is the maximum; inactive means score below 0.9.

Read-out in this assay: Matrix Metallopeptidase 1 (MMP1), MMP1 (gene 4312)
As to the kind of experiment: BSK_hDFCGF_MMP1: BioMAP Diversity Plus: hDFCGF Assay for Matrix Metallopeptidase 1 (MMP1) Biomarker Activity (AID 2283064). To be noted: primary human foreskin fibroblasts; actives raise or lower the signal. How it is done:
BSK_hDFCGF is a cell-based, multiplexed-readout assay that uses foreskin fibroblast, a human skin primary cell, with measurements taken at 24 hours after chemical dosing in a 96-well plate.BSK_hDFCGF_MMP1 is an assay component measured in the BSK_hDFCGF assay. It measures MMP-1 antibody related to regulation of gene expression using ELISA technology.Data from the assay component BSK_hDFCGF_MMP1 was analyzed into 1 assay endpoint. This assay endpoint, BSK_hDFCGF_MMP1, was analyzed with bidirectional fitting relative to DMSO as the negative control and baseline of activity. Using a type of binding reporter, gain or loss-of-signal activity can be used to understand changes in the signaling as they relate to the gene MMP1. Furthermore, this assay endpoint can be referred to as a primary readout, because this assay has produced multiple assay endpoints where this one serves a signaling function. To generalize the intended target to other relatable targets, this assay endpoint is annotated to the protease intended target family, where the subfamily is matrix metalloproteinase.
The levels of cell surface (or secreted, indicated by the prefix "s") biomarker endpoints were measured by ELISA. Overt cytotoxicity to cells in confluent adherent cultures (all systems other than the BT system) was assessed by measuring total protein levels using sulforhodamine B (SRB) staining in parallel cultures at the time of biomarker measurements, indicated as SRB endpoints. For proliferation assays for adherent cell types, individual cell types are cultured at sub-confluence and relative cell numbers quantified by SRB staining at time points optimized for each system (48 h: 3C and CASM3C systems; 72 h: BT and HDF3CGF systems; 96 h: SAg system). SRB was performed by staining cells with 0.1% SRB after fixation with 10% TCA and reading wells at 560 nm.Viability and proliferation of PBMC (T cells) was quantified by Alamar Blue reduction for the SAg and BT systems. For PBMC viability (referred to as PBMC Cytotoxicity within the assay endpoint names), cells were plated (75,000/well in a 96-well plate) and then chemical samples added for 1 h before addition of activators, SEB and TSST-1 (20 ng/mL final concentration each). Cells were incubated for 90 h. Then, Alamar Blue (20 uL/well) (Invitrogen, Cat DAL1100) was added for 6 h, and the plates were read with a fluorescence microplate reader at 546/580 nm (excitation/emission). For PBMC proliferation, cells were plated and activated as above but incubated for only 16 h prior to addition of Alamar Blue. Plates were read after 6 h.
Turning to `NC(=O)c1c(Cl)cccc1Cl`, the result was inactive.

As a reminder, the AC50 is the concentration giving half of the maximal activity seen. `CCCCCCCCCCCCS`: the AC50 is 10.2 µM (active).

With `CC1(C)[C@H](C=C(Cl)Cl)[C@H]1C(=O)OCc1cccc(Oc2ccccc2)c1`, the result was inactive.

Consider `CCCO[Si](OCCC)(OCCC)OCCC`, for which the outcome was inactive.

In the case of `COC(=O)c1ccc(C(=O)OC)cc1`, the result was inactive.

In the case of `CC(=O)OC(C)(C)C1CC=C(C)CC1` (stereo not given), the outcome was inactive.

`C=CC(=O)OCC(CO)(COC(=O)C=C)COC(=O)C=C`: the AC50 was 0.146 µM (active).

As to `CCCCCCCC1CCCC1=O` (stereo not given), the outcome was inactive.

For the compound `C=C(F)C(=O)OC(C(F)(F)F)C(F)(F)F`, the result was inactive.

For `CCCCCCCCCC(=O)OCC`, the outcome was inactive.

In the case of `CC1=CC(C)C(C=O)C(C)C1` (stereo not given) (tested in a mixture with another compound), the outcome was inactive.

Consider `O=C1OC2(c3ccc(O)cc3Oc3cc(O)ccc32)c2ccccc21`, for which the result was inactive.

With `CC=CC(=O)C1=C(C)C=CCC1(C)C`, the result was inactive.

For `C=C(C)C(N)=O`, the result was inactive.

In the case of `Nc1ccc(N)c([N+](=O)[O-])c1`, the outcome was inactive.

As to `c1ccc(OCCOc2ccccc2)cc1`, the outcome was inactive.

As to `CC(C)CCCC(C)(C)O`, the result was inactive.

For the compound `COc1ccccc1NC(=O)CC(C)=O`, the outcome was inactive.

On to `CCOC(=O)C=Cc1ccccc1`, for which the outcome was inactive.

As to `O=S1(=O)CC(Cl)(Cl)C(Cl)(Cl)C1`, the AC50 was 0.865 µM (active).

On to `c1ccc(Sc2ccccc2)cc1`, for which the AC50 is 30.2 µM (active).

With `CCC(=O)OCC=Cc1ccccc1`, the outcome was inactive.

Turning to `C=C1CC/C=C(\C)CC[C@@H]2[C@@H]1CC2(C)C`, the AC50 was 29.7 µM (active).

As for `O=C(c1ccc(OCCN2CCCCC2)cc1)c1c(-c2ccc(O)cc2)sc2cc(O)ccc12`, the AC50 is 31.7 µM (active).

Turning to `CC(C)Cc1ccc(C(C)C(=O)O)cc1` (stereo not given), the outcome was inactive.

In the case of `CC(C)(CO)CO`, the outcome was inactive.

With `CCn1cc(C(=O)O)c(=O)c2ccc(C)nc21`, the result was inactive.

For `OCC(F)(OC(F)(F)C(F)(OC(F)(F)C(F)(F)C(F)(F)F)C(F)(F)F)C(F)(F)F` (stereo not given), the AC50 is 4.57 µM (active) and 4.92 µM (active).

As for `CC(C)(C)c1cccc(O)c1`, the outcome was inactive.

Take `CC/C(=C(\c1ccccc1)c1ccc(OCCN(C)C)cc1)c1ccccc1`: the AC50 was 10.1 µM (active) and 11.1 µM (active).

For the compound `c1ccc2c(c1)-c1ccc3ccc4cccc5cc-2c1c3c45`, the result was inactive.

Regarding `O=C(O)C(F)(F)C(F)(F)C(F)(F)C(F)(F)C(F)(F)C(F)(F)C(F)(F)C(F)F`, the outcome was inactive.

For the compound `CCCCN(CCO)CCO`, the outcome was inactive.

Regarding `CC(=O)OCC=C(C)CCC=C(C)CCC=C(C)C`, the outcome was inactive.

Consider `CC(=O)c1ccc(C)cc1`, for which the outcome was inactive.

Consider `O=C(O)C(F)(F)OC(F)(F)C(F)(F)OC(F)(F)C(F)(F)C(F)(F)C(F)(F)F`, for which the result was inactive.

With `C[C@]12CC[C@@H]3c4ccc(O)cc4CC[C@H]3[C@@H]1CC[C@@H]2O`, the result was inactive.

Take `C=C(C)C(=O)OCCC(F)(F)C(F)(F)C(F)(F)C(F)(F)C(F)(F)C(F)(F)C(F)(F)C(F)(F)F`: the result was inactive.

Consider `C#C[C@]1(O)CC[C@H]2[C@@H]3CCc4cc(O)ccc4[C@H]3CC[C@@]21C`, for which the result was inactive.

Regarding `CC(=O)CCC=C(C)CCC=C(C)C`, the result was inactive.
